Data on 26 compounds can be found in PubChem BioAssay (NCATS).

Results filed as inconclusive are left out. Entries that show only a call come without a potency. Activity calls are given as the source filed them. Unless noted, calls follow the shape of the dose curve; as a rule, active = well fitted curve in the direction sought with a large enough effect; inconclusive = small, poorly fitted or top-dose-only effect, or another doubt; inactive = no such curve, though single readings can be large; an effect the other way counts as inactive or inconclusive.

Assay [1] has as its target Luciferin 4-monooxygenase (Photinus pyralis) (UniProt P08659). In words: Biochemical firefly luciferase enzyme assay for NPC (AID 624030). Also: nearly all actives have a fitted effect of over 70% in size. Also: potency is read from the fitted curve at half-maximal effect. The gist of the method:
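Purified P. pyralis luciferase at 10 nM in 50 mM Tris Acetate (final), luminescence read within 5 minutes of enzyme addition to compounds. Activity normalised to PTC124 versus DMSO; concentration-response curves classed by r2, magnitude and activity.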

The target in assay [2] is Voltage-gated inwardly rectifying potassium channel KCNH2 (Homo sapiens) (UniProt Q12809). Briefly: qHTS Assay for Small Molecule Inhibitors of the Human hERG Channel Activity (AID 588834).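 Also: lower thallium flux fluorescence means stronger hERG block; nearly all actives have a fitted effect of over 50% in size.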 Also: potency is read from the fitted curve at half-maximal effect. The gist of the method: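 hERG block measured as reduced thallium-dye (FluxOR) fluorescence after stimulation buffer addition, read over 2 min. Cells were hERG-BacMam-transduced U2OS exposed to compound ~10 min […]; concentration-response fitted with Hill equation for AC50.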
On the technique in general: Quantitative high-throughput screening tests each substance at several concentrations.

The nature of assay [3]: qHTS of Trypanosoma Brucei Inhibitors: LOPAC Validation (AID 624147). The gist of the method: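 ADP (130 uM final) triggers the TbPYK reaction after compound addition; incubation is 45 min at room temperature. Kinase-Glo Plus is then added and luminescence imaged. Normalized data are fitted to concentration-effect curves.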
Assay [4] concerns the target Glucagon-like peptide 1 receptor (Homo sapiens) (UniProt P43220). In words: qHTS of GLP-1 Receptor Agonists: LOPAC Validation (AID 624148).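 Also: higher luminescence signal means agonism.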 The gist of the method:
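HEK293 cells stably co-expressing GLP-1R and a cAMP-responsive luciferase reporter, plated 12 hours before compound, then incubated 4-6 hr at 37 deg C. Luminescence read 12 min after detection reagent.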

A short description of assay [5]: qHTS of Nrf2 Activators: LOPAC Validation (AID 624149). The gist of the method:
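Cells (AREc32_Fluc) are plated at 1000 per well in OPTI-MEM containing 5% FBS and left overnight. Compounds are pinned in and incubated 24 hr at 37 deg C, and firefly luciferase is detected with Steady-Glo.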

The nature of assay [6]: HTS Assay for Allosteric Antagonists of the Human D2 Dopamine Receptor: Hit Validation in HTRF (AID 624455).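 Also: stable D1 dopamine receptor cell line scored for blocking the D1 response.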 The gist of the method:
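Inhibition of the D1-mediated response is measured by HTRF in cells that stably express the D1 dopamine receptor. Compounds reaching this step are hits from calcium-flux antagonism testing at EC80 dopamine in inducible Hek293 Trex D2 cells.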
(In TR-FRET formats the signal depends on donor and acceptor labels being close together.)

Assay [7] in a line: S16 Schwann cell PMP22 intronic element firefly luciferase assay (AID 624032). Also: nearly all actives have a fitted effect of over 30% in size. The gist of the method:
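Rat S16 Schwann cells stably carrying firefly luciferase driven by a PMP22 intronic element, in 10% FBS, treated 24 h at 37 C. ONE-Glo luminescence normalized to PTC124 control and DMSO (0%); curves classed by r2, magnitude and activity.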

Assay [8] in a line: S16 Schwann cell PMP22 intronic element beta-lactamase assay (AID 624044; calls by dose curve; also: nearly all actives have a fitted effect of over 15% in size; also: potency is read from the fitted curve at half-maximal effect). The gist of the method: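 Beta-lactamase reporter under a PMP22 intronic regulatory element in stable S16 rat Schwann cells; 24 h compound exposure. 460 nm blue signal normalized between DMSO (0%) and potassium clavulanate, with 535 nm FRET tracking viability; curves classed by r2 and response.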
The target in assay [9] is Glutaminase kidney isoform, mitochondrial (Homo sapiens) (UniProt O94925). Briefly: qHTS for Inhibitors of Glutaminase (GLS): LOPAC Validation (AID 624146).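 Also: glutamate product detected by oxidase and peroxidase coupled Amplex red fluorescence gain; nearly all actives have a fitted effect of over 60% in size.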 The gist of the method: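 hKGA in 45 mM KH2PO4 (pH 8.2), 0.02% Tween-20 with compound, then 1mM L-Glutamine (stock as added) plus glutamate oxidase/HRP/Amplex red coupling mix. Fluorescence read initially and after 30 min at RT; signal change reflects glutamate formation.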

A short description of assay [10]: Cell Proliferation Assay against the TMD8 Cell Line (AID 651645).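 Also: cells exposed to compound for 48 h before reading.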 The conditions noted are these: TMD8 DLBCL cell line proliferation/viability; at 46.1 µM (top of the series). The gist of the method:
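Viability by CellTiter-Glo after 48 h compound exposure of 500 log-phase TMD8 cells per well (RPMI, 5% FBS). Percent activity scaled between DMSO (100%) and 9.2 uM final bortezomib (0%).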

Chain of Glucagon-like peptide 1 receptor (Homo sapiens) (P43220 whole entry, looked up): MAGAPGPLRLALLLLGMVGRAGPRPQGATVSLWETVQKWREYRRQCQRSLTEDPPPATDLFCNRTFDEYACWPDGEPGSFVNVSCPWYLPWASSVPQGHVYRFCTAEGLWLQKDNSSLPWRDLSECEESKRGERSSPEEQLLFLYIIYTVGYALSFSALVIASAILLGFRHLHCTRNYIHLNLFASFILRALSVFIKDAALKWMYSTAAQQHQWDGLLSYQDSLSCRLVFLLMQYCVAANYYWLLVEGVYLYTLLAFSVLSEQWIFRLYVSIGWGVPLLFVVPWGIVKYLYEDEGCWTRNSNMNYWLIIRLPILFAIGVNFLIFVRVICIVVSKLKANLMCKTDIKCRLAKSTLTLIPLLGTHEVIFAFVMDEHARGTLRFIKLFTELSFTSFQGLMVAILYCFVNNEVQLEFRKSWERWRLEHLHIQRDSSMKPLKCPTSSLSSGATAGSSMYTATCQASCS
Chain of Luciferin 4-monooxygenase (Photinus pyralis) (P08659 whole entry, looked up): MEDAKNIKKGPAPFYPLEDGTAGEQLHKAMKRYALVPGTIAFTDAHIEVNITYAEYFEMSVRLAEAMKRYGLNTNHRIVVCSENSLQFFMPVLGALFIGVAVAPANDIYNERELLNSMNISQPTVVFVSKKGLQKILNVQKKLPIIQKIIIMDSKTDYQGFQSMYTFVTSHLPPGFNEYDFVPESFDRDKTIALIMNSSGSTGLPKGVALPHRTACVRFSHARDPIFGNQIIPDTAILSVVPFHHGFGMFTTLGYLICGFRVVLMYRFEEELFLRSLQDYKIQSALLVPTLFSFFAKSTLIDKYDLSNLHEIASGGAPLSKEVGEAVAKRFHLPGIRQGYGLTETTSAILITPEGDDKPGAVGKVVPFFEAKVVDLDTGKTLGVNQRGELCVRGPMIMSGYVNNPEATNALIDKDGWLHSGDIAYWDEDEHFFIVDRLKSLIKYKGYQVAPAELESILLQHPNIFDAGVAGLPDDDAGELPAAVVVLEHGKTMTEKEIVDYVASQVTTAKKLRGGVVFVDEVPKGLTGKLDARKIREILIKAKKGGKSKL
Chain of Voltage-gated inwardly rectifying potassium channel KCNH2 (Homo sapiens) (Q12809 whole entry, looked up): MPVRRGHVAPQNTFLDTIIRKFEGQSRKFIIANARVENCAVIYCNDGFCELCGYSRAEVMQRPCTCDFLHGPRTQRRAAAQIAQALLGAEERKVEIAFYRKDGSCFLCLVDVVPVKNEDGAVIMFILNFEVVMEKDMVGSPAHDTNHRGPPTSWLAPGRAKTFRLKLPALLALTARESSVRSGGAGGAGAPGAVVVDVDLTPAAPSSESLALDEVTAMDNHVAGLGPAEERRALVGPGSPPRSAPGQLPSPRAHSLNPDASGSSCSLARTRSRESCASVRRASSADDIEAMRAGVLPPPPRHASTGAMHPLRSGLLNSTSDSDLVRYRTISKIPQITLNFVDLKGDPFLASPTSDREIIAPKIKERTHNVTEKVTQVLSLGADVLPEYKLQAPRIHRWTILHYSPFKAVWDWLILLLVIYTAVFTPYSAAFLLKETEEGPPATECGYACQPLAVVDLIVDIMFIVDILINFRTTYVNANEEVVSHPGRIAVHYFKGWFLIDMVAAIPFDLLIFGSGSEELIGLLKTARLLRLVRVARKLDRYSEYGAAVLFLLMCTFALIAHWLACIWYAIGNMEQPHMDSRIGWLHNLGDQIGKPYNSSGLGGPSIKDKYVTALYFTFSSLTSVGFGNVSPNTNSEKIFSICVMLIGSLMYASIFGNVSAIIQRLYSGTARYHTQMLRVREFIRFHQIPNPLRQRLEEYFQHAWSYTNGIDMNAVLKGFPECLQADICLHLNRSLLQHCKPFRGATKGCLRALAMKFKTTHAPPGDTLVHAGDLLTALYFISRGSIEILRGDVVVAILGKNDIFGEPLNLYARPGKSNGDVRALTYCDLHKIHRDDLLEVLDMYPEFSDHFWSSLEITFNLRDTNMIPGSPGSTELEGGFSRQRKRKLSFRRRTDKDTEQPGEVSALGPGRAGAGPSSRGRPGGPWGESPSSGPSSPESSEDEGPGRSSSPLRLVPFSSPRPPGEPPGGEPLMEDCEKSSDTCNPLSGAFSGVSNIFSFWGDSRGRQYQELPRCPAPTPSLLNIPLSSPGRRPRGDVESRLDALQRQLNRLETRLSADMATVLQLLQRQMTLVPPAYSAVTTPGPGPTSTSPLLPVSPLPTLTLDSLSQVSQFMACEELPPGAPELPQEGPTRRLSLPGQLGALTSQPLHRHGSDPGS
Chain of Glutaminase kidney isoform, mitochondrial (Homo sapiens) (O94925 whole entry, looked up, canonical isoform): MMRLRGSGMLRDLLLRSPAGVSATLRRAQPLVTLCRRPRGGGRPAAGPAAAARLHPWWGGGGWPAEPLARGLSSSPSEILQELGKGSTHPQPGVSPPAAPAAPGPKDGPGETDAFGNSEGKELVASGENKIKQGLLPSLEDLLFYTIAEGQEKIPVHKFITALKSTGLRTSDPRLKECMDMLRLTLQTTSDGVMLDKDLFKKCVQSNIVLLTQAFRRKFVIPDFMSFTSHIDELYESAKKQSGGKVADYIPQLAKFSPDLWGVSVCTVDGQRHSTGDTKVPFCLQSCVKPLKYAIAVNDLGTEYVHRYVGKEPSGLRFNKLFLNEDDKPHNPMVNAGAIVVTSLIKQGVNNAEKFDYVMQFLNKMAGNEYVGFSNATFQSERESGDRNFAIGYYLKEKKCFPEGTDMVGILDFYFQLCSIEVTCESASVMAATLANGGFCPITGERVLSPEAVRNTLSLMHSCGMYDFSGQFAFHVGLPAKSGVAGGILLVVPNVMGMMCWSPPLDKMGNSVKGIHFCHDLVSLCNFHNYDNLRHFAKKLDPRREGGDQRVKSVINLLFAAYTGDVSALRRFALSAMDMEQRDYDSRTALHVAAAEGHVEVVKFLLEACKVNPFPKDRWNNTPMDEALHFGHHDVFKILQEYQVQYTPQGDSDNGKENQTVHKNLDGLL

Turning to `Cc1ccc(/C=N/n2c(-c3ccccc3)csc2=S)cc1`, the Potency result in assay [1] is “inactive”.

With `COC(=O)C1=C(C)NC(COC(N)=O)=C(C(=O)OC(C)C)C1c1cccc(Cl)c1Cl` (stereo unspecified), the Potency entry in assay [1] is “inactive”.

As for `C[C@H](CN1CCCC1)C(=O)c1ccc(C(F)(F)F)cc1`, the Potency result in assay [1] is “inactive”.

For `CCC(C(=O)NC(=O)NC(C)=O)c1ccccc1` (stereo unspecified), in [1], the Potency entry is “inactive”.

Consider `COc1cc(NS(=O)(=O)c2ccc(N)cc2)nc(C)n1`, for which the Potency result in [1] is “inactive”.

In the case of `Oc1ccc(CCNCCCCCCNCCc2ccccc2)cc1O`, in [1], the Potency result was “inactive”.

Take `CC(C)=CCC/C(C)=C/CC/C(C)=C/CCC(=O)OC/C=C(\C)CCC=C(C)C`: in [1], the Potency entry was “inactive”.

For `O=C1NC(c2cccc([N+](=O)[O-])c2)=CCN1c1ccccc1O`, the Potency result in assay [2] is “inactive”. Also, the compound was classed as inactive in [3], in assay [4], in assay [5] and in assay [6].

As to `CN(C)c1cc2c(Nc3ccc4c(cnn4Cc4ccccc4)c3)ncnc2cn1`, the Potency result in [2] was “inactive”. In addition, the outcome in assay [3], in [4], in assay [5] and in [6] was inactive.

Consider `Cc1ccc2c(Cl)cc(Cl)c(O)c2n1`, for which the Potency entry in [1] is “inactive”.

Consider `OC(CCCN1CCCCC1)(c1ccccc1)c1ccccc1`, for which, in assay [1], the Potency result was “inactive”.

Take `O=S(=O)(O)c1ccc2nc(-c3ccccc3)[nH]c2c1`: the Potency entry in [2], in assay [7] and in assay [8] was “inactive” in each case.

`CC(=O)Nc1ccn(C2COC(COC(=O)c3ccccc3)O2)c(=O)n1` (stereo unspecified): the Potency result in assay [1] was “inactive”.

Regarding `COc1ccccc1OCC1CNC(=O)O1` (stereo unspecified), in [1], the Potency result was “inactive”.

For `O=C(CCC1CCN(Cc2ccccc2)CC1)c1ccc2c(c1)NCCCC2`, the Potency entry in assay [1] was “inactive”.

In the case of `OCc1cccnc1`, the Potency entry in assay [1] is “inactive”.

Turning to `Brc1ccc([C@H]2CN3CCSC3=N2)cc1`, the Potency in assay [2] was 11.2 µM (active). The Potency entry in assay [9] was “inactive”. Besides, the result in assay [3], in [4], in assay [5] and in assay [6] was inactive.

Turning to `CC(C(=O)O)c1ccc(/C=C2\CCCCC2=O)cc1` (stereo unspecified), the Potency in [1] is 16.1 µM (active).

Turning to `Cc1cccc(N(C)C(=S)Oc2ccc3c(c2)CCC3)c1`, the Potency result in [1] was “inactive”.

With `CCOc1ccc(NS(=O)(=O)c2ccc(N)cc2)nn1`, the Potency entry in assay [1] is “inactive”.

Consider `CCOC(=O)NNc1nncc2ccccc12`, for which, in assay [1], the Potency entry was “inactive”.

`CC(C)(C)c1nnc(NS(=O)(=O)c2ccccc2)s1`: the Potency entry in [1] is “inactive”.

With `O=[N+]([O-])c1ccc(-c2nc(-c3ccc(F)cc3)c(-c3ccncc3)[nH]2)cc1`, the Potency in [2] is 8.91 µM (active). Further, the Potency entry in assay [9] is “inactive”. The result in [3], in [4], in assay [5] and in [6] was inactive.

On to `CC(=O)OCC(=O)Nc1cc(C#N)cc(NC(=O)COC(C)=O)c1Cl`, for which the Potency result in [1] is “inactive”.

Take `CCCCCCCCCCCCCC[N+](C)(C)C`: the Potency in assay [8] was 25.1 µM (active).

Turning to `C[C@@H](O[C@H]1OCCN(Cc2n[nH]c(=O)[nH]2)[C@H]1c1ccc(F)cc1)c1cc(C(F)(F)F)cc(C(F)(F)F)c1`, the viability (% of control) in assay [10] amounted to 8.07%.
